CHO-K1 Ca antag = M1 antagonist counterscreen hit in parental CHO-K1 cells. ATP-induced calcium, Fluo-8 fluorescence. inhibition, % at 3 µM. hit rate 0.6% among 360,000. AID 602250;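 active means inhibition above a per-plate cutoff, the plate's mean sample inhibition plus 3 SD, cut at about 24% in these data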;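 further: 0% = DMSO plus EC80 ATP and 100% = DMSO alone without ATP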
CHRM1 agonist = human M1 muscarinic receptor agonism | AID 588814 | hit rate 0.33% among 360,000 | activation, % at 3 µM | CHO-K1 hM1, Fluo-8 calcium fluorescence, agonist mode; 0% DMSO, 100% acetylcholine EC100 | P11229;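 active means activation above the run's mean compound activation plus 3 SD, cut at about 16% in these data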;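 further: peak over basal fluorescence ratio within a 140 s kinetic read after compound addition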
Target sequence (P11229 whole entry, looked up): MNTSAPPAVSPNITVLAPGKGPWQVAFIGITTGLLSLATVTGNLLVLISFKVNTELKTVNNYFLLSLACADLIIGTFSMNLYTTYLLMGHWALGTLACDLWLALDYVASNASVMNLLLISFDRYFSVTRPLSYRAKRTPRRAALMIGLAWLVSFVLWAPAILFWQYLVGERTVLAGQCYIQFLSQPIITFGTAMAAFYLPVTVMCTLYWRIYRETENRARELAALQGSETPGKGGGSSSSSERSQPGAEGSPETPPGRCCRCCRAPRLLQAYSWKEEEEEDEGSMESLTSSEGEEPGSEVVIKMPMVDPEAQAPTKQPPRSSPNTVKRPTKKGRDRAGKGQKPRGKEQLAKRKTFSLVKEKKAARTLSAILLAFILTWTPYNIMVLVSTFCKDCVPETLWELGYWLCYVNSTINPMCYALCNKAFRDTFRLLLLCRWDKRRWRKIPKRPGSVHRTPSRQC
CHO-K1 Ca ag = counter-screen for M1 agonists: effect in parental CHO-K1 cells. Fluo-8 calcium fluorescence; scaled to maximal ATP response, vehicle zero. hit rate 0.48% among 360,000. activation, % at 3 µM; in the data active means activation above about 15%;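 further: untransfected CHO-K1 host cells lacking M1 receptor as counterscreen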
CHRM1 antagonist = blocks human M1 muscarinic receptor. P11229. CHO-K1 hM1, Fluo-8 calcium fluorescence, ACh EC80 antagonist. inhibition, % at 3 µM. hit rate 1.3% among 360,000. AID 588852;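 active means percent inhibition above its own plate's cutoff, namely the mean of that plate's compound wells plus 3 SD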;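 further: peak over basal fluorescence ratio during 140 s after agonist addition; 0% = ACh EC80 plus DMSO and 100% = DMSO alone without agonist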
CHRM1 PAM = positive allosteric modulators of human M1 muscarinic receptor; activation, % at 3 µM; CHO-K1 hM1, Fluo-8 calcium fluorescence, ACh EC20; 0% = ACh EC20, 100% = maximal ACh; hit rate 0.088% among 360,000; P11229; in the data active means activation above about 19%, passing the limit was not always enough
M1 PAM parental = counter-screen for M1 PAMs: effect in parental CHO-K1 cells | ATP EC20, Fluo-8 calcium fluorescence; 0% at ATP EC20, 100% at ATP max | activation, % at 3 µM | hit rate 0.02% among 360,000 | AID 602247;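 active means activation above the run cutoff, the mean activation of all test compounds plus 3 SD, cut at about 40% in these data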;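 further: peak over basal fluorescence ratio in a 140 s read after ATP addition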
The depositor's hits bear a star; . = no result shown. A selection: hits, their analogues and other compounds. The true share with any hit is near 2.3%.

SMILES	CHO-K1 Ca antag	CHRM1 agonist	CHO-K1 Ca ag	CHRM1 antagonist	CHRM1 PAM	M1 PAM parental
NS(=O)(=O)c1ccc(CCNC(=O)CCCCCn2c(=S)[nH]c3ccc(Br)cc3c2=O)cc1	4.3	0.1	7.2	40.9*	-9.4	13.5
O=C(CSc1nnc(CNC(=O)c2ccco2)o1)Nc1ccccc1F	-3.2	-1.9	0.7	-10.5	7.4	9.2
Cc1ccc(-c2[nH]ncc2C(=O)c2ccc(Br)cc2)c(O)c1	-0.8	-0.8	3.2	-10.8	10.6	3.8
CC(=O)C1C(c2cccc(F)c2)c2c(n[nH]c2C)CC1(C)O (centres undefined)	2.0	-5.4	0.7	-13.8	11.9	5.0
CC(C)C[C@H]1CN(CCCC[C@H]2CNC(=O)C(=O)N2CC2CCCCC2)C(=O)C(=O)N1CC1CCCCC1	-26.2	.	0.4	.	.	5.7
CN1CCC(OC(=O)c2ccc(Cl)cc2Cl)CC1	-8.2	-11.4	2.2	-0.6	-6.8	16.0
CCOC(=O)c1sc(NC(=O)Cn2nnc3sc4c(c3c2=O)CCC(C(C)(C)C)C4)nc1C (centres undefined)	26.4*	-2.9	-0.7	-10.9	3.5	-12.3
O=C(NCCCN1CCCCCC1)C1CCCN(S(=O)(=O)c2cccc3nsnc23)C1 (centres undefined)	-11.5	-6.2	0.0	-1.1	-3.7	19.0
Nn1c(SCC(=O)NC2CCCC2)nnc1C(F)(F)F	0.1	-0.9	0.1	-14.7	6.9	2.9
CC1c2cc3c(cc2CCN1C(=O)c1ccc(C(F)(F)F)cc1)OCCCO3 (centres undefined)	-17.7	-4.7	4.0	33.5*	-23.4	-9.6
CCOC(=O)C1CCCN(C2CC(=O)N(c3ccc(C(C)C)cc3)C2=O)C1 (centres undefined)	11.6	17.5*	0.7	7.3	-8.1	-8.8
COc1ccc(NC(=O)c2cc(-c3ccccn3)nc3ccccc23)cc1S(=O)(=O)N(C)C	5.2	-3.1	5.7	33.6*	-10.4	-8.4
Cn1nc(C2CC2)cc1NC(=O)C1(C)CCN1C(=O)Cc1ccc(-c2ccccc2)cc1 (centres undefined)	10.1	0.3	6.5	30.0*	-13.2	-10.8
Cc1noc(C)c1COc1ccc(C(=O)OC(C)C(=O)Nc2ccc(S(=O)(=O)N3CCOCC3)cc2)cc1 (centres undefined)	10.1	-6.2	17.5*	10.1	-3.9	10.0
CC1C(=O)N2CCCc3cc(NC(=O)C(=O)NCc4ccccn4)cc1c32 (centres undefined)	11.6	-3.5	0.0	-2.3	0.1	-9.7
CN1CCN(C(=O)CSc2nc(-c3ccncc3)ccc2C#N)CC1	19.1	-4.1	1.5	25.9*	-9.8	-1.1
COc1ccc(N2CCN(CCNC(=O)Nc3ccc(C)c(Cl)c3)CC2)cc1	-11.7	-0.7	18.4*	-14.4	11.1	-8.4
C[C@H](CO)N1C[C@H](C)[C@@H](CN(C)S(=O)(=O)c2cccs2)Oc2ccc(NC(=O)Nc3ccc4c(c3)OCO4)cc2C1=O	-7.2	-10.6	-0.1	40.9*	-22.9	-6.7
COc1ccccc1N1CCN(CC(=O)NCC2CCCO2)CC1 (centres undefined)	27.4*	-0.5	-0.4	-3.0	10.7	-8.6
COc1ccc2[nH]c3c(=O)n(N)c(=O)[nH]c3c2c1	-21.1	-5.2	1.5	-8.1	6.0	17.6
CSc1ccc(CN2CCN(Cc3ccc([N+](=O)[O-])cc3)CC2)cc1	-12.4	-7.5	8.9	41.4*	-26.1	-4.2
CN(C)c1ccc(/C=C(/C(=O)c2ccc(Cl)cc2Cl)n2cncn2)cc1	8.1	14.6	17.9*	7.8	-1.5	12.3
c1ccc(CN2CCCC3(CCCN(Cc4nc(COc5ccccc5)no4)C3)C2)cc1 (centres undefined)	-12.3	-9.7	0.2	60.1*	-28.2	25.1
COC(=O)c1sccc1S(=O)(=O)Nc1ccc(Cl)cc1	-13.8	-2.5	5.8	9.6	-7.1	2.4
CCN(CC)S(=O)(=O)c1ccc(NC(=O)c2ccc(N(C)S(C)(=O)=O)cc2)cc1	9.4	0.5	3.6	6.3	-10.8	-4.6
SMILES	CHO-K1 Ca antag	CHRM1 agonist	CHO-K1 Ca ag	CHRM1 antagonist	CHRM1 PAM	M1 PAM parental
CCOC(=O)C1CCN(C(=O)CSc2ccccc2Cl)CC1	-10.4	-5.0	0.3	7.2	-4.7	0.8
COc1ccc(CC(=O)Nc2cccc(S(=O)(=O)N3CCCCCC3)c2)cc1OC	23.3	-1.8	12.8	28.7	-11.4	-5.7
C/C(=N\NC(=O)C(c1ccccc1)c1ccccc1)c1ccc(O)cc1	-13.2	2.5	0.5	-38.8	31.4*	19.9
O=C(N/C(=C\c1ccc(Br)cc1)C(=O)N1CCCC1)c1ccccc1F	1.9	-4.9	0.8	1.0	2.8	8.2
CC(C)c1ccc(OCC(=O)NCCO)cc1	-7.1	-2.9	0.4	9.1	-5.6	5.8
COCCNC(=S)N(CCCO)Cc1cc2cc3c(cc2[nH]c1=O)OCCO3	25.9*	-2.2	-0.4	16.4	-6.6	-19.9
Cc1ccc(SCC(=O)OCC(=O)N(C)CC(=O)Nc2ccc(F)cc2)cc1C	-15.6	32.5*	45.6*	-7.4	7.0	18.3
COc1ccccc1CN1CCC(CNS(=O)(=O)c2cc(-c3onc(C)c3C)ccc2OC)CC1	10.9	-13.1	0.8	102.4*	-42.2	-6.9
O=C(NN1CCOCC1)c1ccc(Cl)s1	-7.8	-7.4	0.0	1.7	4.4	9.4
O=C(CCCCl)N1CCc2[nH]c3ccccc3c2C1	-3.8	23.9*	0.6	-16.6	-1.7	-11.9
COc1ccc(C(=O)C(CN2CCCC2)c2ccccc2)cc1 (centres undefined)	-6.3	-4.7	0.6	11.1	-16.7	22.3
O=C1CC(C(=O)N2CCc3ccccc32)CN1c1ccccc1 (centres undefined)	-13.8	-8.2	0.8	4.6	-2.5	-1.2
COCCCn1c(N)c(-c2nc3ccccc3n2C)c2nc3ccccc3nc21	6.8	4.2	9.7	28.1*	-11.6	7.5
O=C(C[C@H]1C/C=C\CC[C@H](Cc2ccc(F)cc2)C(=O)O[C@@H](c2ccccc2)CNC1=O)N[C@@H](CO)Cc1ccccc1	-4.6	-0.1	3.6	16.6	-4.9	-0.7
O=C(C1CCN(S(=O)(=O)c2cccc3nsnc23)CC1)N1CC=C(c2ccccc2)CC1	8.8	0.2	3.8	14.0	-7.7	-8.0
COc1ccc(N2CC(C(=O)Nc3ccccc3C(=O)NC3CC3)CC2=O)cc1 (centres undefined)	-13.5	-1.5	1.4	-1.3	4.3	20.4
O=C(Nc1ccccc1)Nc1ccc(Br)cc1F	3.0	-1.6	9.3	45.6*	-18.6	10.2
COCCN1CCc2[nH]c(=S)[nH]c(=O)c2C1	2.9	-3.6	4.0	5.8	-1.9	13.1
Cc1nnc(SCc2cc(=O)n3[nH]cnc3n2)s1	24.8*	-2.0	-0.3	11.2	-5.7	-6.6
COc1cc(C(=O)NCc2ccc(S(N)(=O)=O)cc2)ccc1OCC(=O)N1CCOCC1	-7.5	2.2	1.1	-1.7	0.2	3.9
C[C@H](CO)N1C[C@H](C)[C@@H](CN(C)C(=O)Nc2ccccc2)Oc2c(NS(=O)(=O)c3ccccc3)cccc2C1=O	-1.1	-4.4	0.1	1.3	-3.5	6.2
Cc1ccc(C)c(S(=O)(=O)N2CCCC2CNC(=O)C(=O)NCCc2ccccc2)c1 (centres undefined)	8.8	-0.5	10.3	30.9*	-11.6	8.4

From PubChem
